Consider 40 compounds from PubChem BioAssay (Tox21).

Results filed as inconclusive are left out. A call without a number means that no potency is given here. A structure can be active in one record and inactive in another. Activity calls are given as the source filed them. Calls come from the whole dose curve; as a rule, active = well fitted cell-killing curve with a large enough effect in the repeat runs; inconclusive = weak or mixed curves, or effect the other way; inactive = flat fitted curve, though single readings scatter.
Potency is the fitted concentration of half-maximal effect.

The nature of the assay: qHTS assay to identify small molecule agonists of the androgen receptor (AR) signaling pathway in the presence of an antagonist - cell viability counter screen (AID 1259379). Note: nearly all actives have a fitted effect of over 25% in size. As to conditions: MDA-kb2 viability, CellTiter-Fluor, 16 h; series mostly up to 92.4 µM; activity change, negative = cytotoxicity: at the top concentration. The source says:
National Center for Advancing Translational Sciences [NCATS]
NIH Chemical Genomics Center [NCGC]
U.S. Environmental Protection Agency [EPA]
National Institutes of Environmental Health Sciences [NIEHS]
National Toxicology Program [NTP]
U.S. Food and Drug Administration [FDA]
Androgen receptor (AR) is an important member of nuclear receptor family. Its signaling plays a critical role in AR-dependent prostate cancer and other androgen related diseases. Considerable attention has been given in the past decades to develop methods to study and screen for the environmental chemicals that have the potential to interfere with metabolic homeostasis, reproduction, developmental and behavioral functions. Therefore AR binding assay for screening against androgen agonists and antagonists can be used to identify potential endocrine disruptors.
MDA-kb2 cells (from ATCC, deposited by Wilson et al.) are human breast carcinoma cells that were stably transfected with a luciferase reporter gene under control of the MMTV promoter that contains response elements for both androgen receptor (AR) and glucocorticoid receptor (GR). This particular screening for measuring luciferase reporter gene activity using MDA-kb2 cells against Tox21 10K library compounds is a confirmation study on agonist mode screening in the presence of AR-antagonist compound (Nilutamide) at 3.0uM final concentration. The cytotoxicity of the compounds was tested in parallel by measuring the cell viability using CellTiter-Fluor assay system (Promega, Madison, WI) in the same wells.
Tox21 Assay Protocol Summary:
MDA-kb2 cells (cells cultured without CO2) were dispensed at 3,000 cells/well in 4uL of culture medium into white wall/solid-bottom 1536-well plates (Corning Life Sciences, Corning, NY) using a Multidrop Combi (Thermo Fisher Scientific Inc., Waltham, MA) dispenser. The assay plates were incubated at 37C and 0% CO2 for 5hr. One uL of 3.0uM (final concentration) Nilutamide or assay buffer was added using two separate tips of Flying Reagent Dispenser (FRD, Aurora Discovery, San Diego, CA). Then 23nL of compounds dissolved in DMSO at 15 concentrations and positive controls were transferred to the assay plates using a Pintool station (Wako, San Diego, CA). The assay plates were incubated at 37C and 0% CO2 for 16 hr. After 15hr incubation at 37C, 1uL/well CellTiter-Fluor reagent (Promega Corporation) was added to each well of the assay plates using FRD. After 1hr incubation at 37C and 0% CO2, the fluorescence signal was measured using a ViewLux plate reader (PerkinElmer, Shelton, CT).
Consider `O=Nc1ccc(O)cc1`, for which the Potency was 47.4 µM (active) and inactive.
Consider `CCCCCCCCCCCCOCC1CO1` (stereo not given), for which the Potency result is “inactive”.
The same measure, in the same setting: to `Cc1cc(NS(=O)(=O)c2ccc(N)cc2)no1` belongs “inactive”.
Still for that read-out and setting: to `O=C(c1cc(O)c(O)c(O)c1)c1ccc(O)c(O)c1O` belongs 27.3 µM (active); to `CCCCCCCCCCC=CC1CC(=O)OC1=O` (stereo not given), “inactive”; to `CN(C)c1cccc(O)c1`, “inactive”.
Same read-out and setting: to `C=CC(=O)OCCCCCCCC(C)C` belongs “inactive”; to `O=C(Oc1ccccc1)c1ccc(O)cc1`, “inactive”; to `CCCCC(CC)C(=O)OCCOCCOCCOC(=O)C(CC)CCCC` (stereo not given), “inactive”.
As to `CC[Si](OC(C)=O)(OC(C)=O)OC(C)=O`, the Potency entry was “inactive”.
The same measure, in the same setting: to `CCOC(=O)C1OC1c1ccccc1` (stereo not given) belongs “inactive”; to `O=C1O[C@H](CO)[C@@H](O)[C@H](O)[C@H]1O`, “inactive”.
The same measure, in the same setting: to `COC(=O)c1ccc(C(=O)OC)cc1` belongs “inactive”.
As for `O=S(=O)(O)CCS`, the Potency entry was “inactive”.
On the same count and under the same terms, to `CC(C)(N=C=O)c1cccc(C(C)(C)N=C=O)c1` belongs “inactive”.
Still for that read-out and setting: to `OCCOCCOCCOCCO` belongs “inactive”; to `CC1=C(/C=C/C(C)=C/C=C/C(C)=C/CO)C(C)(C)CCC1`, “inactive”; to `OC[C@@H](O)[C@@H](O)[C@H](O)[C@@H](O)CO`, “inactive”.
In the case of `COCC(=O)O`, the Potency entry was “inactive”.
The same measure, in the same setting: to `CCCCC(CC)COC(C)=O` (stereo not given) belongs “inactive”; to `CCOC(=O)/C=C\C(=O)OCC`, “inactive”; to `OCC1CCCO1` (stereo not given), “inactive”.
Still for that read-out and setting: to `CCCCOCCO` belongs “inactive”.
Same read-out and setting: to `CCC(C)C=O` (stereo not given) belongs “inactive”; to `CC(=O)CCc1ccccc1`, “inactive”; to `OC[C@@H](O)[C@H](O)[C@H](O)[C@@H](O)CO`, “inactive”.
For `O=c1c(-c2ccc(O)cc2)coc2cc(O)ccc12`, the Potency entry is “inactive”.
For `CCCCC(CC)COC(=O)/C=C\C(=O)OCC(CC)CCCC` (stereo not given), the Potency result is “inactive”.
In the case of `O=C(c1ccc(O)cc1)c1ccc(O)cc1O`, the Potency result is “inactive”.
As for `C[C@@H]1O[C@@H](OC[C@H]2O[C@@H](Oc3c(-c4ccc(O)c(O)c4)oc4cc(O)cc(O)c4c3=O)[C@H](O)[C@@H](O)[C@@H]2O)[C@H](O)[C@H](O)[C@H]1O`, the “activity change, negative = cytotoxicity” value is -14.5% [at 42.5 µM] (inactive).
`Clc1ccc(Cl)c(Cl)c1Cl`: the Potency result is “inactive”.
Still for that read-out and setting: to `CCOC(=O)[C@H](CCc1ccccc1)N[C@@H](C)C(=O)N1Cc2ccccc2C[C@H]1C(=O)O` belongs “inactive”.
`S=c1nc[nH]c2nc[nH]c12`: the Potency result was “inactive”.
Regarding `CS(=O)(=O)Nc1ccc([N+](=O)[O-])cc1Oc1ccccc1`, the Potency was 26.6 µM (active).
Still for that read-out and setting: to `NS(=O)(=O)c1cc2c(cc1Cl)NC=NS2(=O)=O` belongs “inactive”; to `Cc1cc(Cc2ccc(N)c(C)c2)ccc1N`, “inactive”; to `C=C(C)C(=O)OCCCCCC`, “inactive”.
The same measure, in the same setting: to `O=[N+]([O-])c1cccc(Cl)c1` belongs “inactive”; to `C[C@@H](O)[C@H]1C(=O)N2C(C(=O)O)=C(S[C@@H]3CN[C@H](C(=O)N(C)C)C3)[C@H](C)[C@H]12`, “inactive”.
On the same count and under the same terms, to `Cc1ccc(C)c(C)c1` belongs “inactive”.
